Assay [1] deals with XIP peptide (Xip251-270) binding. The assay is described as follows: small-molecule binders of XIP peptide, primary screen, biochemical, small-molecule microarray, fluorescence 635/667 nm, 0.1 µg/mL protein (AID 1182). Particulars: fluorescent protein binding, 635 nm, higher = more signal, called active from +8 up or from −8 down.
A further assay relates to XIP peptide (Xip251-270). The assay is described as follows: small-molecule binders of XIP peptide, primary screen, biochemical, small-molecule microarray, fluorescence 635/667 nm, 0.5 µg/mL protein (AID 1183). Particulars: small-molecule microarray binding, fluorescence 635 nm; higher = more signal.
The nature of assay [2]: Plasmodium falciparum growth inhibition, primary screen, strain 3D7, DAPI fluorescence, 100 nL (AID 1184).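 Also: parasites grown inside human red blood cells in medium with human serum.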 Particulars: P. falciparum 3D7 growth, 3 d, higher = more signal.
The target of assay [3] is Homeobox protein Hox-A13 (Mus musculus) (UniProt Q62424). The assay is described as follows: inhibitors of HoxA13-DNA binding, primary screen, biochemical, fluorescence polarization, labeled oligonucleotide (AID 1185). Particulars: 15 min, higher = more signal, called active from +8 up or from −8 down.
A short description of assay [4]: inhibitors of hydroxyurea-induced Chk1 phosphorylation, primary screen, imaging, HeLa, phospho-Chk1 antibody, percent positive cells (AID 1186). Particulars: hydroxyurea-induced phospho-Chk1 immunofluorescence imaging, higher = more signal.
Assay [5] in a line: inhibitors of hydroxyurea-induced Chk1 phosphorylation, primary screen, imaging, HeLa, phospho-Chk1 nuclear intensity (AID 1187). Particulars: hydroxyurea-induced phospho-Chk1 immunofluorescence imaging, higher = more signal.

Active and inactive are the calls of the source. Unless noted, no rule for the calls is given here.

Chain of Homeobox protein Hox-A13 (Mus musculus) (Q62424 whole entry, looked up): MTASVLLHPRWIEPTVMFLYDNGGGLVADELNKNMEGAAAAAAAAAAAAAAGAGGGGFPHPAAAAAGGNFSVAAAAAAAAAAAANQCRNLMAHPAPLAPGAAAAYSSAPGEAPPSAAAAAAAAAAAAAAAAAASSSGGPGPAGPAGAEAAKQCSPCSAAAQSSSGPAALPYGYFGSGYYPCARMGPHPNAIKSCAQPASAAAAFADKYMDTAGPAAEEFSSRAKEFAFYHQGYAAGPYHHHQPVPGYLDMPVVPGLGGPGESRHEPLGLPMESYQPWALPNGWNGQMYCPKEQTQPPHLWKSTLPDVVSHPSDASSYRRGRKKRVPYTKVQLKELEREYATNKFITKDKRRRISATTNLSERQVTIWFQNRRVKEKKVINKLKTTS

Regarding `C=CC[C@]1(C(=O)NCCCOC)N=C(c2ccc(OCCCO)cc2)O[C@H]1c1ccccc1N=[N+]=[N-]`, the results for the composite z-score (in assay [1]; in the assay on XIP peptide (Xip251-270)) were 0.403 (inactive) and 0.707, respectively. Also, the z-score was -1.99 in assay [2], -3.07 (inactive) in assay [3], -0.432 (inactive) in assay [4] and 0.0181 (inactive) in assay [5].
Regarding `O=C1c2ccccc2[C@@]2(Cc3ccccc3N(CCN3CCOCC3)C2=O)[C@H](c2ccc(CO)cc2)N1Cc1ccccc1`, the composite z-score was -0.178 (inactive) in assay [1] and 0.206 in the assay with XIP peptide (Xip251-270). Moreover, the z-score in assay [2] was -0.119; in assay [3], -0.421 (inactive); in assay [4] it was -0.305 (inactive); in assay [5], -0.0278 (inactive).
In the case of `C#CCN(CC=C(C)C)[C@H](CO)c1ccccc1`, the composite z-score was 0.102 (inactive) in assay [1] and -0.564 in the assay on XIP peptide (Xip251-270). Moreover, the z-score in assay [2] was -1.34; in assay [3], -0.2 (inactive); in assay [4], 0.557 (inactive); in assay [5], 0.457 (inactive).
With `Cc1ccc(S[C@]2(C(=O)NCCN3CCOCC3)CC(=O)N(Cc3ccccc3)[C@@H]2c2ccc(CO)cc2I)cc1`, the composite z-score in assay [1] was 0.302 (inactive); in the assay on XIP peptide (Xip251-270) it was 0.0473. Also, the z-score in assay [2] was -1.44; in assay [3] it was -1.69 (inactive); in assay [4] it was -0.0659 (inactive); in assay [5] it was 0.184 (inactive).
For `O=C(C1N=C(c2ccc(OCCCO)cc2)N(c2ccccc2)O1)N1CCOCC1` (stereo unspecified), the composite z-score is 0.254 (inactive) in assay [1] and 0.206 in the assay on XIP peptide (Xip251-270). For the same compound, the z-score in assay [2] is -0.277; in assay [3], -2.88 (inactive); in assay [4] it was -0.554 (inactive); in assay [5] it was -0.262 (inactive).
As to `CN1C(=O)C2C=CC(C(O)C3CCCCC3)N(Nc3ccc([N+](=O)[O-])cc3[N+](=O)[O-])C2C1=O` (stereo unspecified), the composite z-score in assay [1] was 0.514 (inactive); with XIP peptide (Xip251-270), 0.487. For the same compound, the z-score in assay [2] is 0.501; in assay [3] it was -2.4 (inactive); in assay [4], 0.168 (inactive); in assay [5], 0.377 (inactive).
Regarding `CCCC=C(CCC)[C@@H](NS(=O)(=O)c1cccs1)c1ccc(C(=O)OC)cc1`, the composite z-score in assay [1] was 0.219 (inactive); in the assay on XIP peptide (Xip251-270), 0.507. The z-score in assay [2] was -0.677; in assay [3] it was -3.19 (inactive); in assay [4], -0.284 (inactive); in assay [5], 0.0089 (inactive).
Consider `O=C1C2C=CC(C(O)C(c3ccccc3)c3ccccc3)N(n3cnnc3)C2C(=O)N1Cc1ccccc1` (stereo unspecified), for which the composite z-score in assay [1] is 0.23 (inactive); in the assay on XIP peptide (Xip251-270) it was 0.664. Further, the z-score in assay [2] is -0.528; in assay [3], -3.79 (inactive); in assay [4], 0.414 (inactive); in assay [5], -0.402 (inactive).
On to `CN(C)C(=O)[C@]1(Cc2ccccc2CN=[N+]=[N-])N=C(c2ccc(OCCCO)cc2)O[C@@H]1c1ccccc1CN=[N+]=[N-]`, for which the figures for the composite z-score (in assay [1]; in the assay with XIP peptide (Xip251-270)) were 1.01 (inactive) and 0.637, respectively. The z-score in assay [2] is -2.68; in assay [3], -0.212 (inactive); in assay [4] it was -0.123 (inactive); in assay [5] it was -0.249 (inactive).
Take `[N-]=[N+]=Nc1ccccc1C[C@]1(C(=O)NCC(O)CO)N=C(c2ccc(OCCCO)cc2)O[C@H]1c1ccccc1N=[N+]=[N-]` (stereo partly specified): the values for the composite z-score (in assay [1]; with XIP peptide (Xip251-270)) were 0.0936 (inactive) and -0.316, respectively. The z-score in assay [2] is -2.44; in assay [3] it was -5.33 (inactive); in assay [4], -0.467 (inactive); in assay [5], -0.312 (inactive).
Turning to `C=CCNC(=O)[C@H]1[C@@H]2C(=O)O[C@@H](c3ccccc3)[C@@H](c3ccccc3)N2[C@@H](c2ccccc2OCCO)[C@]12C(=O)Nc1ccc(C#CC3=CCCCC3)cc12`, the composite z-score in assay [1] was -0.274 (inactive); with XIP peptide (Xip251-270) it was 0.769. The z-score is -2.06 in assay [2], 2.46 (inactive) in assay [3], -0.333 (inactive) in assay [4] and -0.739 (inactive) in assay [5].
Turning to `C[C@]1(C(=O)NC2CC2)c2ccccc2C(=O)N(Cc2cc(C(F)(F)F)cc(C(F)(F)F)c2)[C@H]1c1ccc(CO)cc1`, the composite z-score in assay [1] is 1.56 (inactive); with XIP peptide (Xip251-270), 0.849. For the same compound, the z-score in assay [2] is -0.895; in assay [3], -3.26 (inactive); in assay [4], -0.66 (inactive); in assay [5], -0.479 (inactive).
For `C=CCN1C(=O)[C@]2(O[C@H](CCO)[C@@H]([Si](C)(C)c3ccc(OC)cc3)[C@@H]2C)c2cc(N3C(=O)c4cccc5cccc3c45)ccc21`, the composite z-score in assay [1] was 0.966 (inactive); in the assay on XIP peptide (Xip251-270), 0.749. The z-score in assay [2] is -2.74; in assay [3], -3.37 (inactive); in assay [4], -2.42 (inactive); in assay [5], -1.91 (inactive).
For the compound `O=C1OCCC=C[C@H]2OC34C=CCN(CCN5CCOCC5)C(=O)[C@H]3N(CCCCCCO)C(=O)[C@@H]4C12` (stereo partly specified), the composite z-score in assay [1] was 0.995 (inactive); with XIP peptide (Xip251-270) it was 0.091. The z-score was -0.0217 in assay [2], -5.15 (inactive) in assay [3], -0.334 (inactive) in assay [4] and -0.109 (inactive) in assay [5].
Regarding `NCCCCCNC(=O)[C@@H]1C[C@@H]2C(=O)N[C@@H](Cc3ccccc3)C(=O)N2[C@@H]1c1cccc(OCCO)c1`, the composite z-score in assay [1] is 0.251 (inactive); with XIP peptide (Xip251-270) it was 0.595. Moreover, the z-score in assay [2] is 0.304; in assay [3] it was -4.39 (inactive); in assay [4] it was -0.143 (inactive); in assay [5] it was -0.223 (inactive).
As to `CN(C)C(=O)[C@@]1(Cc2ccccc2)N=C(c2ccc(OCCCO)cc2)O[C@H]1c1ccccc1N=[N+]=[N-]`, the composite z-score in assay [1] is -0.111 (inactive); in the assay with XIP peptide (Xip251-270), 0.651. The z-score in assay [2] was -1.93; in assay [3] it was -4.88 (inactive); in assay [4], -0.524 (inactive); in assay [5] it was -0.793 (inactive).

For the origin of these results see PubChem BioAssay.
